Source: PubChem BioAssay
An excerpt weighted towards active compounds, which were near 2.2% of everything screened.
rTrxR1 inhibitor: blocks rat thioredoxin reductase 1. O89049. recombinant rTrxR1, NADPH fluorescence consumption, selenite substrate. Potency, µM (highest dose often 114 µM), inactives show top-dose activity change, negative = inhibition, most hits filed as inhibitors. 390,000 tested, 1% active; also: potency is read from the fitted curve at half-maximal effect; % is scaled to controls: 0 for no effect and ±100 for the full control effect; nearly all actives have a fitted effect of over 65% in size
Target sequence (O89049 whole entry, looked up): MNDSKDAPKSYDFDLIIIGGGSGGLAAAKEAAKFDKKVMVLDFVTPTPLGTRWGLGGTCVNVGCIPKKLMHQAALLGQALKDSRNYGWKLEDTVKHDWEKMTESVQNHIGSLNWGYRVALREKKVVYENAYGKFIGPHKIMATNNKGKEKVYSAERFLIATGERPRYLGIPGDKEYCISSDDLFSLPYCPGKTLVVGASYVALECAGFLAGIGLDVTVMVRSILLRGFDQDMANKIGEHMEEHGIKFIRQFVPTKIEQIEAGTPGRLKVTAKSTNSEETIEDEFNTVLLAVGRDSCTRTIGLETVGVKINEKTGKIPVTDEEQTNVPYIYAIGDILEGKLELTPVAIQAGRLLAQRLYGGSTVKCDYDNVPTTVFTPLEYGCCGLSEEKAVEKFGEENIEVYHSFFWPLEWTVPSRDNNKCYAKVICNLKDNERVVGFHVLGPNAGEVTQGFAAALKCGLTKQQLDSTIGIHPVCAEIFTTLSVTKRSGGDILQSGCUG
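Rat TrxR1 (90 nM in the dispensed reagent) was pre-reduced with 400 uM NADPH for 5 min at room temperature, then incubated with compound for 15 min. After 400 uM selenite was added, NADPH fluorescence (Ex 340/Em 450 nm) was followed for 8 min.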
Giardia kill: kills Giardia lamblia; 340,000 tested, 0.15% active; Giardia lamblia trophozoite viability; activity change, % at 7.66 µM, hits read low; in the data active = activity change below about -80%; inconclusive = between about -30% and that limit;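 also: parasites exposed to compound for two days anaerobically before the ATP read; % is scaled to controls: 0 for no effect and ±100 for the full control effect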
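Each well holds 100 Giardia trophozoites and compound. After two days (48 hrs) at 37 deg C in anaerobic conditions, ATP is quantified by luminescence.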
BRCA1 expr act: BRCA1 expression activation; MCF7-BRCA1-FFLuc reporter, luminescence, 48 h; response scale: scaled: vehicle 0%, 10 µM genistein 100%; Potency, µM (series often up to 46.1 µM), for inactives: top-dose activation, most hits filed as activators; 380,000 tested, 1.1% active; AID 624202; also: potency is read from the fitted curve at half-maximal effect; nearly all actives have a fitted effect of over 80% in size
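Quantitative HTS in MCF7 cells stably reporting BRCA1 expression via firefly luciferase. Compound treatment lasts 48 h at 37 °C in phenol-red free MEM. Activation is expressed relative to genistein at 10 microM and DMSO.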
IDH1 R132H inh: human IDH1 R132H inhibition; Potency, µM (doses to about 76.6 µM), inactives show at the top dose activity change, negative = inhibition, actives largely listed as inhibitors; 390,000 tested, 0.093% active; IDH1-R132H enzyme, NADPH consumption, diaphorase/resazurin fluorescence; O75874; AID 602179; also: potency is read from the fitted curve at half-maximal effect; % is scaled to controls: 0 for no effect and ±100 for the full control effect; nearly all actives have a fitted effect of over 65% in size
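IDH1-R132H (0.5 ug/mL dispensed) in pH 7.5 Tris buffer was preincubated 30 min with compound, then given a substrate mix of 0.016 mM NADPH and 2 mM alpha-KG for 80 min at room temperature; remaining NADPH was read by diaphorase/resazurin fluorescence.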
TrxR1 substrate: substrates of rat thioredoxin reductase 1. O89049. purified TrxR1 substrate turnover, NADPH consumption readout. Potency, µM (highest dose often 114 µM), for inactives: at the top dose activity change, negative = substrate turnover. 390,000 tested, 0.01% active; also: potency is read from the fitted curve at half-maximal effect; % is scaled to controls: 0 for no effect and ±100 for the full control effect; nearly all actives have a fitted effect of over 50% in size
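Rat TrxR1, dispensed at 90 nM, was prereduced with 400 uM NADPH (final) for 5 min at ~22 deg C, then incubated with compound 15 min before 400 uM selenite. A first-read NADPH fluorescence drop versus no-compound background flagged substrates.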
IL2 activator: IL-2 activation; IL-2 activation reporter assay, cell-based qHTS; stimulated with anti-CD3/CD4/CD28 beads; in transgenic mouse T cells; activation, % (series mostly up to about 46 µM); AID 652025; 360,000 tested, 0.065% active; in the data active = activation above about 50%; inconclusive = mostly about 30% to 49%; also: 0% is about no effect
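Readout: EGFP and DsRed signals by fluorescent plate cytometry. Unstimulated transgenic mouse T cells received compound 60 min before antibody-bead stimulation, then incubated 18 h at 37 degrees C.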
The depositor's hits bear a star; ? = inconclusive; . = no result shown; [ ] = another dose, or the depositor's remark. Unless noted, calls follow the shape of the dose curve; as a rule, active = well fitted curve in the direction sought with a large enough effect; inconclusive = small, poorly fitted or top-dose-only effect, or another doubt; inactive = no such curve, though single readings can be large; an effect the other way counts as inactive or inconclusive.

SMILES	rTrxR1 inhibitor	Giardia kill	BRCA1 expr act	IDH1 R132H inh	TrxR1 substrate	IL2 activator
CC(=O)c1cnc(N(C)C)s1	-2%	-11	-3%	-1%	-10%	1
Cc1cc2nc3c(nc2cc1C)CCCC3	7%[57.1 µM]	-24	?	-5%	-1%[57.1 µM]	-1
Cc1ccc(NC(=O)CC2CCCC2)c(Br)c1	-2%[57.1 µM]	-21	13µM*	-9%	0%[57.1 µM]	0
CCOC(=O)c1scc(-c2ccc(C)cc2)c1S(=O)(=O)Nc1cc(Cl)ccc1OC	33%[57.1 µM]	.	.	11%	7%[57.1 µM]	.
O=C(Nc1cccc(Cl)c1Cl)c1ccc2c(c1)N(Cc1cccc(Cl)c1)C(=O)c1ccccc1S2(=O)=O	10%	.	18%	9%	4%	.
COc1ccc(-c2csc(N=C(N)N)n2)cc1	-20%	-1	?	7%	-6%	-3
Cc1nn(-c2ccccc2)cc1C(=S)Nc1ccccc1	27%	29	7.9µM*	-4%	6%	0
COc1ccc(OCC#CCN2CC(C)OC(C)C2)cc1 (stereo not given)	16µM*	42	17%	-1%	-2%	-4
c1ccc(-c2ccc(OCCOCCn3cncn3)cc2)cc1	-2%	-5	7.1µM*	2%	-2%	-1
c1ccc(-c2noc(-c3ccc4ccccc4c3)n2)nc1	24%	-93*	-105%	3%	24%	7
COC(=O)CN1C(=O)S/C(=C/c2ccc(N3CCCCC3)o2)C1=O	3.5µM*	5	10µM*	10%	-15%	26
CN1CCS/C1=C/C=C1\SC(=S)N(CC(=O)O)C1=O	-19%	2	3%	0%	?	-1
Cc1ccccc1N1CC(=O)N(c2ccccc2C)CC1=O	1%	-11	-6%	0%	0%	1
O=C(CSc1nnc(-c2ccco2)n1CC1CCCO1)c1ccc(F)cc1 (stereo not given)	16µM*	-29	36%	-3%	-1%	-1
CCN(c1ccc(Cl)cc1)S(=O)(=O)c1nnc(NC(=O)C2CCCCC2)s1	60%	.	.	-16%	8%	.
Cc1ccc2nc(NCc3ccccc3)c(C=NCc3ccccc3)c(=O)n2c1	27%	30	13µM*	0%	8%	-3
O=[N+]([O-])c1ccc(-c2ccc(/C=N/O)o2)cc1	10%[57.1 µM]	8	8.9µM*	3%	6%[57.1 µM]	-3
O=C(/C=C/c1cccs1)Nc1cccnc1	-17%	-5	11µM*	5%	-11%	1
CCC1CCCCN1C(=O)c1cc(-c2ccc(Cl)c(Cl)c2)on1 (stereo not given)	19%	10	11µM*	-7%	7%	-1
Cc1ccccc1CNC(=O)c1ccc(NC(=O)c2nsc3ccccc23)cc1	17%[57.1 µM]	.	.	-16%	3%[57.1 µM]	.
O=C(NCc1ccccc1Cl)c1ccc2c(O)c(S(=O)(=O)c3ccccc3)c(=O)[nH]c2c1	9%	.	.	10%	-5%	.
CC[N+](CC)(CC)c1ccc(/C=C/c2ccc3ccccc3n2)cc1	-9%	.	-56%	.	-2%	.
CC(C)(C)n1ncc2c(=O)n(Cc3ccc(Cl)cc3F)cnc21	24%	.	.	.	11%	.
c1csc(-c2ccc3ccccc3n2)c1	-14%	14	7.1µM*	4%	17%[57.1 µM]	1
COc1cccc(-n2nc(C#N)c(Cl)cc2=O)c1	4µM*	-19	-89%	4%	5%[57.1 µM]	-6
SMILES	rTrxR1 inhibitor	Giardia kill	BRCA1 expr act	IDH1 R132H inh	TrxR1 substrate	IL2 activator
COC(=O)c1ccc(/C=C/c2nc3ccccc3c(=O)[nH]2)cc1	-6%	-16	8%	-8%	-14%	0
CCN1C(=O)/C(=C/C=C2\N(CC)c3cc(S(=O)(=O)N(C)C)ccc3N2c2ccccc2)SC1=S	19%	33	-19%	52µM*	-1%	-3
CNc1ccc(C=C2c3ccccc3-c3ccccc32)cc1	-5%	.	-77%	.	-5%	.
COC(=O)c1ccccc1NC(=O)c1ccc2c(c1)OCCO2	-8%	10	-17%	5%	-10%	-1
Cc1ccc(OCc2csc(N)n2)cc1	-7%	33	5µM*	-1%	-5%	0
O=c1[nH]c2c(s1)C(c1ccco1)C1C3CCC(C3)C1S2 (stereo not given)	45µM*	-5	-18%	-3%	-10%	0
O=C(Nc1ccc(O)cc1)c1ccc(NC(=O)C2CCCO2)cc1 (stereo not given)	33%	29	15%	0%	9%	-4
COc1cccc2c1Oc1ncccc1N(C(=O)CCC(=O)NCc1ccc(OC(C)C)cc1)C2	19%	.	.	28%	6%	.
COc1cc(SC)ccc1C(=O)NCCOc1ccc(F)cc1	6%	-24	10µM*	1%	-3%	0
CC(=O)c1ccc(OCc2cc(C(=O)N(C)Cc3ccon3)no2)cc1	3%	25	-2%	1%	-4%	0
CC1(C)CC(=O)C2=C(C1)OC1=C(C(=O)CC(C)(C)C1)C2c1ccccc1	16%[57.1 µM]	8	-15%	4%	0%[57.1 µM]	3
Cc1csc(/C(=N/OC(=O)c2ccco2)C(N)=O)n1	11µM*	-5	4%	4%	5%	0
Fc1ccc(CSc2ccc(-c3ccco3)nn2)cc1	?	-11	7.1µM*	2%	-1%	2
COc1cccc(NC(=O)/C=C/c2ccccc2[N+](=O)[O-])c1	5%[57.1 µM]	-6	3.2µM*	4%	5%[57.1 µM]	3
O=S(=O)(CCN1CCCCC1)Oc1ccc(Cl)cc1Cl	0.89µM*	-10	0%	0%	3%	-2
O=C(c1ccc(-c2cccc(C(F)(F)F)c2)o1)N1CCOCC1	1%[57.1 µM]	-8	11µM*	4%	8%[57.1 µM]	-1
Cc1nc([N+](=O)[O-])c(Br)n1CC(=O)c1ccccc1	11µM*	-9	-12%	-1%	-9%	-2
COc1ccc(S(=O)(=O)c2nnn(-c3ccccc3F)c2C)cc1	23%	.	3%	25%	-7%	.
Cc1ccc(OCc2ccccc2C)c([N+](=O)[O-])n1	0%	-12	29%	-1%	0%	-2
Cc1ccc(SCc2nc(-c3ccc(C(=O)NCc4ccccc4Cl)cc3)oc2C)cc1	34%	.	.	-6%	20%	.
CCCSc1ncc(Cl)c(C(=O)Nc2ccc(S(=O)(=O)N(C)c3ccccc3)cc2)n1	8%	.	.	.	7%	.
COc1ccc(-c2cc(C)no2)cc1S(=O)(=O)N1CC(C)Oc2ccccc21 (stereo not given)	22%[57.1 µM]	.	.	2%	3%[57.1 µM]	.
Nc1ccc(S(=O)(=O)O)cn1	23%	-16	18%	6%	7%	-1
